Shown are actives, neighbours in structure and some others; about 4.1% of the full set was active somewhere.
RecA intein inh – Mtb RecA intein splicing inhibition; P9WHJ3; cell-free RecA intein splicing, fluorescence; inhibition, % (no concentration beside the values); 290,000 tested, 0.75% active; AID 2221; in the data active means inhibition above about 30%
GDH-TPI counter – inhibits GDH-TPI coupling enzymes, artifact for Mtb FBA screen | GDH-TPI coupled enzyme counterscreen, NADH absorbance | inhibition, % at 4.8 µM | 360,000 tested, 1.2% active | AID 588335; in the data active means inhibition above about 30%
Mtb UGM inh – blocks M. tuberculosis UGM enzyme. P9WIQ1. purified UGM, fluorescence polarization probe displacement. inhibition, % at 10 µM. 320,000 tested, 0.06% active. AID 504406; in the data active means inhibition above about 10%, passing the limit was not always enough
Target sequence (P9WIQ1 whole entry, looked up): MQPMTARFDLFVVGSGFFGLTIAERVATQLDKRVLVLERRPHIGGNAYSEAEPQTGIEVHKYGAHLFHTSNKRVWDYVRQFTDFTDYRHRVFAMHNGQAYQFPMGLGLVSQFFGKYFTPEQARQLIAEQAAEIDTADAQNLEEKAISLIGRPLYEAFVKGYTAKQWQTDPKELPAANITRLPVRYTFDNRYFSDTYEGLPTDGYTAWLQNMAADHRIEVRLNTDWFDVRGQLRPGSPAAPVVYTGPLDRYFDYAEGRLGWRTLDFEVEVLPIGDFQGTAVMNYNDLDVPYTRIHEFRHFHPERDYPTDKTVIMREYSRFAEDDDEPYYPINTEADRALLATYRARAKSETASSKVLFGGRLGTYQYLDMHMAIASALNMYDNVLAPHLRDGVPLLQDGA
Rv3671c protease – Rv3671c (M. tuberculosis) protease inhibition. P9WHR9. inhibition, % at 5.96 µM. 320,000 tested, 0.048% active. AID 2606;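 further: extracellular domain of Rv3671c used as enzyme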
FBA Mtb inh – inhibitors of M. tuberculosis fructose-bisphosphate aldolase; P9WQA3; purified M. tuberculosis FBA, fluorescence read-out; inhibition, % at 1 µM; 360,000 tested, 2.3% active; in the data active means inhibition above about 27%
Vc quorum ag – inducers of Vibrio cholerae quorum light production without autoinducers. AID 588436. 350,000 tested, 0.16% active. activation, % at 18.7 µM. V. cholerae BH1578 lux reporter, luminescence, 6 h; in the data active means activation mostly above about 9.7%, no sharp cut-off
Rv3671c cf – Rv3671c protease inhibition, confirmation. 140 tested, 40% active. AID 2761. shares compounds with Rv3671c protease. inhibition, % at 5.96 µM
Each line names hits and unclear results; the compound was inactive in the other large screens (follow-up assays come after a bar, where shown). Unless noted, no stated cut-off is given here; in the data, active means inhibition above about 38%; inactive means the rest.

Nc1cccc(-c2cccc3nncn23)c1	none (no result: RecA intein inh, Mtb UGM inh, Rv3671c protease)
O=C1c2cccc(NCCCNCCO)c2C(=O)c2cccc(NCCCNCCO)c21	none (no result: RecA intein inh, Mtb UGM inh, Rv3671c protease)
O=[N+]([O-])c1ccc(NCc2ccccc2)c2nonc12	Rv3671c protease 49 (no result: GDH-TPI counter, FBA Mtb inh, Vc quorum ag) | Rv3671c cf 43
Cc1nn(Cc2ccccc2)c(C)c1NC(=O)c1ccc([N+](=O)[O-])cc1[N+](=O)[O-]	Rv3671c protease 166 | Rv3671c cf inactive
Cc1cccn2c(=O)nc(SCC(=O)Nc3ccc4c(c3)OCCO4)nc12	none
CCCc1nc2c(=O)n(C)c(=O)nc-2n(C)n1	none (no result: RecA intein inh, Mtb UGM inh, Rv3671c protease)
COCc1[nH]nc2c1C(c1ccc(F)cc1F)C(C#N)=C(N)O2 (configuration not stated)	none
CCc1cc(=O)oc2cc(C)cc(OC(=O)c3ccco3)c12	Rv3671c protease 58 | Rv3671c cf 78
CC1=C(C(N)=O)C(c2ccccc2)n2nc(-c3cccc(C)c3)nc2N1 (configuration not stated)	Rv3671c protease 65 | Rv3671c cf 60
C[C@@H]1CN([C@@H](C)CO)S(=O)(=O)c2ccc(Br)cc2O[C@H]1CN(C)C(=O)C1CCC1	none (no result: RecA intein inh, Mtb UGM inh, Rv3671c protease)
CN(C)c1nc(=NCc2cccs2)ss1	none (no result: RecA intein inh, Mtb UGM inh, Rv3671c protease)
Cc1cc(OC(=O)c2ccco2)c2c(C)cc(=O)oc2c1	Rv3671c protease 47 | Rv3671c cf 74
CCOc1ccccc1NC(=O)CN1CCN(C(=O)C2CCCO2)CC1 (configuration not stated)	none
CC1(C)O[C@@H]2[C@H](O1)[C@@H](CO)O[C@H]2n1cnc2c(=O)[nH]cnc21	none (no result: RecA intein inh)
Cc1nc2ccccc2n2c(O)c(CC(=O)O)cc12	Rv3671c protease 53 | Rv3671c cf inactive
O=C(N/N=C/C=C/c1ccccc1)c1cccnc1	none
CC12CCC(=O)N1C(C(=O)Nc1cc(C(F)(F)F)ccc1N1CCCCC1)CS2 (configuration not stated)	Rv3671c protease 40 | Rv3671c cf inactive
O=C(NCC1CCCO1)c1onc(CSc2ccc(Cl)cc2)c1C(=O)O (configuration not stated)	Rv3671c protease 84 | Rv3671c cf inactive
COc1cccc(/C=N/Nc2ccc([N+](=O)[O-])cn2)c1O	Rv3671c protease 81 | Rv3671c cf inactive
CC(C)(C)c1ccc(Oc2coc3cc(OCC(=O)O)ccc3c2=O)cc1	Rv3671c protease 49 | Rv3671c cf inactive
O=C1NCC(Nc2ccc(Cl)cc2)C(=O)N1 (configuration not stated)	none (no result: RecA intein inh, Mtb UGM inh, Rv3671c protease)
O=C1c2c(O)cccc2Cc2cccc(O)c21	Rv3671c protease 58 (no result: RecA intein inh) | Rv3671c cf inactive
Cn1nc(C(=O)OCC(=O)c2ccc(Cl)cc2)c2ccccc2c1=O	none (no result: RecA intein inh)
CCCc1cc(=O)oc2cc(C)cc(OCC(=O)NC3CCN(Cc4ccccc4)CC3)c12	Rv3671c protease 125 | Rv3671c cf inactive
COc1cccc(C2NC(=O)CCC2[N+](=O)[O-])c1 (configuration not stated)	none
Nc1ccc(Nc2nc3ccccc3[nH]2)cc1	Rv3671c protease 50 | Rv3671c cf 46
CC(C)NC(=O)C1(C)CCN1C(=O)C1(c2ccccc2)CCCC1 (configuration not stated)	none (no result: RecA intein inh, Mtb UGM inh, Rv3671c protease)
CCC/C=C/c1ccc(CN2C(C(C)C)C(=O)N(Cc3cn(CC4CCCCC4)nn3)CCS2(=O)=O)cc1 (configuration not stated)	none (no result: RecA intein inh, Mtb UGM inh, Rv3671c protease)
COc1ccc(Cc2nc3ccc(C(=O)NCc4cccc(C)n4)cc3o2)cc1OC	none (no result: RecA intein inh, Mtb UGM inh, Rv3671c protease)
Nc1ccc2nc(-c3ccc(-c4nc5ccc(N)cc5[nH]4)cc3)[nH]c2c1	Rv3671c protease 39 (no result: GDH-TPI counter, FBA Mtb inh, Vc quorum ag) | Rv3671c cf 50
N#CCCN(CCC#N)C(=O)C1c2ccccc2Oc2ccccc21	Mtb UGM inh 73, Rv3671c protease 84 (no result: RecA intein inh) | Rv3671c cf inactive
Cc1ccc(-n2c(SCC(=O)Nc3ccc4c5c(cccc35)CC4)nc(O)cc2=O)cc1	Rv3671c protease 45 | Rv3671c cf inactive
Oc1ccc(/C=N/Nc2ccnc3cc(Cl)ccc23)cc1O	Rv3671c protease 54 | Rv3671c cf inactive
Cc1cc(NS(=O)(=O)c2ccc(Nc3nc(-c4sc(NC(=O)c5ccccc5)nc4C)cs3)cc2)no1	Rv3671c protease 63 (no result: GDH-TPI counter, FBA Mtb inh, Vc quorum ag) | Rv3671c cf 50
CCNc1ccc(S(=O)(=O)N2CCOCC2)cc1NCC(=O)Nc1cccc(Br)c1	none (no result: RecA intein inh, Mtb UGM inh, Rv3671c protease)
O=C(CN1CCN(Cc2ccc(F)cc2Cl)C1=O)NCCc1ccccc1	none
